# According to the supplement of paper PMC12282887:
# ± gives the standard deviation of the averaged measurements.
# Experiments:
# Test in all cases: promoter activity interaction Z-score (Lux/OD deviation from empty-vector control); higher = stronger promoter induction by the compound
# [1] = tested on: E. coli BW25113 acrABp lux reporter
# How it was run: (§1)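 E. coli BW25113 luxCDABE reporter strains grew at 37°C in 40 µl LB Lennox in 384-well plates, with OD600 and luminescence read every 30 min for 12 h. After integration over 0–8 h for wild type or 1–9 h for deletion strains, wells under 10% of the median growth value were removed. Each score is the Z-transformed residual of growth-normalised luminescence fitted against a control.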
# [2] = tested on: E. coli BW25113 micFp lux reporter
# How it was run: as §1
# [3] = tested on: E. coli BW25113 ompFp lux reporter
# How it was run: as §1
# [4] = tested on: E. coli BW25113 robp lux reporter
# How it was run: as §1
# [5] = tested on: E. coli BW25113 soxSp lux reporter
# How it was run: as §1
# [6] = tested on: E. coli BW25113 tolCp lux reporter
# How it was run: as §1
# [7] = 21 µg/ml, genetic background: wild type
# [8] = 21 µg/ml, genetic background: ΔmarA
# [9] = 21 µg/ml, genetic background: Δrob
# [10] = 21 µg/ml, genetic background: ΔsoxS
# [11] = 42 µg/ml, genetic background: wild type
# [12] = 42 µg/ml, genetic background: ΔmarA
# [13] = 42 µg/ml, genetic background: Δrob
# [14] = 42 µg/ml, genetic background: ΔsoxS
# [15] = 84.1 µg/ml, genetic background: wild type
# [16] = 84.1 µg/ml, genetic background: ΔmarA
# [17] = 84.1 µg/ml, genetic background: Δrob
# [18] = 84.1 µg/ml, genetic background: ΔsoxS
# [19] = 168.2 µg/ml, genetic background: wild type
# [20] = 168.2 µg/ml, genetic background: ΔmarA
# [21] = 168.2 µg/ml, genetic background: Δrob
# [22] = 168.2 µg/ml, genetic background: ΔsoxS
compound,measurement,setting,value
COc1ccc2cc3[n+](cc2c1OC)CCc1cc2c(cc1-3)OCO2 [Berberine],promoter activity interaction Z-score,[1]; [7],0.0236 ± 0.072
same,promoter activity interaction Z-score,[1]; [8],-0.475 ± 0.1
same,promoter activity interaction Z-score,[1]; [9],-0.306 ± 0.009
same,promoter activity interaction Z-score,[1]; [10],0.123 ± 0.39
same,promoter activity interaction Z-score,[1]; [11],-0.0191 ± 0.052
same,promoter activity interaction Z-score,[1]; [12],-0.27 ± 0.38
same,promoter activity interaction Z-score,[1]; [13],-0.196 ± 0.1
same,promoter activity interaction Z-score,[1]; [14],0.128 ± 0.55
same,promoter activity interaction Z-score,[1]; [15],-0.175 ± 0.13
same,promoter activity interaction Z-score,[1]; [16],-0.268 ± 0.47
same,promoter activity interaction Z-score,[1]; [17],-0.263 ± 0.31
same,promoter activity interaction Z-score,[1]; [18],0.253 ± 1.1
same,promoter activity interaction Z-score,[1]; [19],-0.0717 ± 0.13
same,promoter activity interaction Z-score,[1]; [20],-1.16 ± 0.13
same,promoter activity interaction Z-score,[1]; [21],-0.157 ± 0.19
same,promoter activity interaction Z-score,[1]; [22],0.745 ± 1.3
same,promoter activity interaction Z-score,[2]; [7],-0.242 ± 0.064
same,promoter activity interaction Z-score,[2]; [8],0.146 ± 0.14
same,promoter activity interaction Z-score,[2]; [9],-0.0671 ± 0.15
same,promoter activity interaction Z-score,[2]; [10],-0.125 ± 0.15
same,promoter activity interaction Z-score,[2]; [11],0.0805 ± 0.15
same,promoter activity interaction Z-score,[2]; [12],0.226 ± 0.014
same,promoter activity interaction Z-score,[2]; [13],0.0807 ± 0.046
same,promoter activity interaction Z-score,[2]; [14],0.68 ± 0.077
same,promoter activity interaction Z-score,[2]; [15],0.36 ± 0.12
same,promoter activity interaction Z-score,[2]; [16],0.426 ± 0.11
same,promoter activity interaction Z-score,[2]; [17],0.14 ± 0.12
same,promoter activity interaction Z-score,[2]; [18],0.7 ± 0.18
same,promoter activity interaction Z-score,[2]; [19],0.445 ± 0.051
same,promoter activity interaction Z-score,[2]; [20],0.425 ± 0.057
same,promoter activity interaction Z-score,[2]; [21],0.095 ± 0.17
same,promoter activity interaction Z-score,[2]; [22],2.075 ± 0.006
same,promoter activity interaction Z-score,[3]; [7],-0.331 ± 0.05
same,promoter activity interaction Z-score,[3]; [8],-0.189 ± 0.11
same,promoter activity interaction Z-score,[3]; [9],-0.392 ± 0.37
same,promoter activity interaction Z-score,[3]; [10],-0.128 ± 0.0057
same,promoter activity interaction Z-score,[3]; [11],-0.202 ± 0.02
same,promoter activity interaction Z-score,[3]; [12],-0.182 ± 0.032
same,promoter activity interaction Z-score,[3]; [13],0.159 ± 0.48
same,promoter activity interaction Z-score,[3]; [14],-0.184 ± 0.26
same,promoter activity interaction Z-score,[3]; [15],-0.592 ± 0.13
same,promoter activity interaction Z-score,[3]; [16],0.181 ± 0.27
same,promoter activity interaction Z-score,[3]; [17],-0.302 ± 0.21
same,promoter activity interaction Z-score,[3]; [18],0.222 ± 0.86
same,promoter activity interaction Z-score,[3]; [19],-0.265 ± 0.1
same,promoter activity interaction Z-score,[3]; [20],-0.655 ± 0.28
same,promoter activity interaction Z-score,[3]; [21],-0.0984 ± 0.32
same,promoter activity interaction Z-score,[3]; [22],0.615 ± 1.2
same,promoter activity interaction Z-score,[4]; [7],-0.384 ± 0.27
same,promoter activity interaction Z-score,[4]; [8],-0.668 ± 0.061
same,promoter activity interaction Z-score,[4]; [9],-0.229 ± 0.035
same,promoter activity interaction Z-score,[4]; [10],1.02 ± 0.67
same,promoter activity interaction Z-score,[4]; [11],-0.378 ± 0.14
same,promoter activity interaction Z-score,[4]; [12],-0.587 ± 0.51
same,promoter activity interaction Z-score,[4]; [13],-0.855 ± 0.25
same,promoter activity interaction Z-score,[4]; [14],-0.0756 ± 0.39
same,promoter activity interaction Z-score,[4]; [15],-0.935 ± 0.66
same,promoter activity interaction Z-score,[4]; [16],-0.613 ± 0.14
same,promoter activity interaction Z-score,[4]; [17],-0.951 ± 0.11
same,promoter activity interaction Z-score,[4]; [18],-0.288 ± 0.24
same,promoter activity interaction Z-score,[4]; [19],-0.906 ± 0.21
same,promoter activity interaction Z-score,[4]; [20],-1.18 ± 0.24
same,promoter activity interaction Z-score,[4]; [21],-0.88 ± 0.11
same,promoter activity interaction Z-score,[4]; [22],-0.247 ± 0.37
same,promoter activity interaction Z-score,[5]; [7],0.0121 ± 0.039
same,promoter activity interaction Z-score,[5]; [8],0.176 ± 0.081
same,promoter activity interaction Z-score,[5]; [9],0.152 ± 0.084
same,promoter activity interaction Z-score,[5]; [10],-0.0133 ± 0.085
same,promoter activity interaction Z-score,[5]; [11],0.0147 ± 0.0098
same,promoter activity interaction Z-score,[5]; [12],0.336 ± 0.2
same,promoter activity interaction Z-score,[5]; [13],0.0622 ± 0.0015
same,promoter activity interaction Z-score,[5]; [14],-0.227 ± 0.048
same,promoter activity interaction Z-score,[5]; [15],-0.148 ± 0.0029
same,promoter activity interaction Z-score,[5]; [16],0.232 ± 0.064
same,promoter activity interaction Z-score,[5]; [17],0.0295 ± 0.037
same,promoter activity interaction Z-score,[5]; [18],-0.359 ± 0.27
same,promoter activity interaction Z-score,[5]; [19],-0.174 ± 0.033
same,promoter activity interaction Z-score,[5]; [20],0.0364 ± 0.046
same,promoter activity interaction Z-score,[5]; [21],-0.0651 ± 0.054
same,promoter activity interaction Z-score,[5]; [22],-0.426 ± 0.38
same,promoter activity interaction Z-score,[6]; [7],0.227 ± 1.2
same,promoter activity interaction Z-score,[6]; [8],0.771 ± 0.18
same,promoter activity interaction Z-score,[6]; [9],-0.361 ± 0.45
same,promoter activity interaction Z-score,[6]; [10],0.909 ± 0.084
same,promoter activity interaction Z-score,[6]; [11],0.235 ± 0.016
same,promoter activity interaction Z-score,[6]; [12],1.1 ± 0.24
same,promoter activity interaction Z-score,[6]; [13],0.305 ± 0.6
same,promoter activity interaction Z-score,[6]; [14],0.638 ± 0.84
same,promoter activity interaction Z-score,[6]; [15],0.735 ± 0.75
same,promoter activity interaction Z-score,[6]; [16],0.534 ± 0.58
same,promoter activity interaction Z-score,[6]; [17],0.496 ± 0.28
same,promoter activity interaction Z-score,[6]; [18],-0.159 ± 0.1
same,promoter activity interaction Z-score,[6]; [19],0.2 ± 1.1
same,promoter activity interaction Z-score,[6]; [20],-0.272 ± 1.3
same,promoter activity interaction Z-score,[6]; [21],0.279 ± 0.36
same,promoter activity interaction Z-score,[6]; [22],1.31 ± 0.19
